RGS8-Gao reg: human RGS8-Galphao interaction regulation; P09471; multiplexed bead flow cytometry, RGS8-Galphao binding; actives lie on both sides; response (percent of control binding), % at 10 µM; 220,000 compounds, 0.34% hits; in the data active = response below about 60% or above about 140%; inactive = in between;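 also: Galphao activated as the GDP aluminium fluoride complex binding bead-coupled RGS8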
GSH bead fluor: compound fluoresces at 488/530 nm on GSH beads; GSH beads flow cytometry, compound fluorescence 488/530 nm; active compounds read high; fluorescence (KMESF) at 10 µM; 190,000 compounds, 0.25% hits; AID 1776; in the data active = fluorescence above about 89;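 also: glutathione beads carrying GST-tagged Bcl family fusion proteins plus one bare bead set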
RGS7-Gao: regulators of human RGS7-Galphao interaction; AID 1439; binding response (% of control), % at 10 µM; Multiplexed bead flow cytometry, RGS7-Galphao binding; actives lie on both sides; 220,000 compounds, 0.35% hits; in the data active = binding response below about 49% or above about 150%; inconclusive = no clear call, values can overlap the other calls; inactive = in between;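 also: fluorescent Galphao held in activated GDP-AlF4 state binding bead-coupled RGS7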
RGS4-Gao reg: human RGS4-Galphao interaction regulation. P09471. Multiplexed bead flow cytometry, RGS4-Galphao binding; actives lie on both sides. binding response (% of control), % at 10 µM. 220,000 compounds, 0.33% hits. AID 1415; in the data active = binding response below about 49% or above about 150%; inactive = in between;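 also: fluorescent Galphao activated with aluminum fluoride binding bead-coupled RGS4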
RGS16-Gao: modulates binding between human RGS16 and Galphao; binding response (% of control), % at 10 µM; 220,000 compounds, 0.38% hits; O15492+P09471; bead-based flow cytometry RGS16-Galphao binding, fluorescence; actives lie on both sides;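 also: Galphao activated by GDP with aluminum fluoride before binding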
Target sequence (O15492 whole entry, looked up): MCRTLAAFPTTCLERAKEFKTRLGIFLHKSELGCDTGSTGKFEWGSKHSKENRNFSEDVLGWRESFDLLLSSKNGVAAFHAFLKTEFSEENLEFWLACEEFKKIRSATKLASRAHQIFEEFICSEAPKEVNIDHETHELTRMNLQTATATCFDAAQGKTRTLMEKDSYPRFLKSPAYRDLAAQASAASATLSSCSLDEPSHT
Target sequence (P09471 whole entry, looked up): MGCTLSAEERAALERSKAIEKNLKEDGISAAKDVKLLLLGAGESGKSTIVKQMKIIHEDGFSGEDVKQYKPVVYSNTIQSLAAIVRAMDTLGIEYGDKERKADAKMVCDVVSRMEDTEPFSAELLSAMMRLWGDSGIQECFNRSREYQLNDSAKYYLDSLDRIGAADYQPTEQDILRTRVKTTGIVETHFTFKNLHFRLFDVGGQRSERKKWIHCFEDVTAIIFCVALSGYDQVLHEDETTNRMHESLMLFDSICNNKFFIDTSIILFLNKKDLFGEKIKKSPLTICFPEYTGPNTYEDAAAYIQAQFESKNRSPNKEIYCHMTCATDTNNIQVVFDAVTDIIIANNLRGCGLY
Avidin bead fluor: avidin bead compound fluorescence profile; Avidin beads, compound fluorescence 488/530 nm, flow cytometry; active compounds read high; fluorescence (KMESF) at 10 µM; 220,000 compounds, 0.38% hits; AID 1775; in the data active = fluorescence above about 47
RGS4-Gao HTS: modulates binding between human RGS4 and Galphao; shares compounds with RGS16-Gao; RGS4–Galpha-o binding response, % at 10 µM; multiplexed bead flow cytometry, RGS–Galpha-o binding; 1,600 compounds, 99% hits; AID 1504;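 also: fluorescently labeled Galpha-o bound to GDP with aluminium fluoride binding biotinylated RGS beads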
Avidin counter: interferes with biotinylated probe binding to avidin beads; 1,700 tested, under 10 active; streptavidin beads, fluorescein-biotin binding, flow cytometry; AID 1783; shares compounds with RGS16-Gao; inhibition, % at 10 µM;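 active = inhibition above 50%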;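 also: median green fluorescence of gated singlet beads compared with DMSO control wells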
RGS8-Gao single: RGS8-Galphao interaction regulation, single point confirmation | shares compounds with RGS16-Gao | AID 1836 | binding response (% of control), % at 10 µM | 1,700 compounds, 3% hits | bead-based flow cytometry RGS8-Galphao binding, fluorescence; actives lie on both sides; in the data active = binding response below about 72% or above about 130%; inactive = in between;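 also: Galphao activated as GDP AlF4 complex before binding bead RGS8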
RGS7-Gao confirm: confirmation of regulators of human RGS7-Galphao interaction; AID 1837; response (percent of control binding), % at 10 µM; shares compounds with RGS16-Gao; 1,700 compounds, 7.8% hits; bead-based flow cytometry RGS7-Galphao binding; actives lie on both sides; in the data active = response below about 75% or above about 130%; inactive = in between;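 also: fluorescent Galphao activated with GDP and aluminum fluoride binding bead-coupled RGS7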
RGS16-Gao single: RGS16-Galphao interaction regulation, single point confirmation; shares compounds with RGS16-Gao; bead-based flow cytometry, RGS16-Galphao binding; actives lie on both sides; response (% of control binding), % at 10 µM; 1,700 compounds, 4% hits; AID 1838; in the data active = response below about 74% or above about 130%; inactive = in between;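 also: Galphao activated as the GDP aluminium fluoride complex binding bead-coupled RGS16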
RGS4-Gao confirm: RGS4-Galphao interaction regulation, single point confirmation. 1,700 compounds, 4% hits. shares compounds with RGS16-Gao. binding response (% of control), % at 10 µM. RGS4-Galphao binding, multiplexed bead flow cytometry; actives lie on both sides; in the data active = binding response below about 74% or above about 130%; inactive = in between
RGS19-Gao conf: confirmation of regulators of human RGS19-Galphao interaction; 1,700 compounds, 5% hits; bead-based flow cytometry RGS19-Galphao binding; actives lie on both sides; response (percent of control binding), % at 10 µM; shares compounds with RGS16-Gao; in the data active = response below about 50% or above about 160%; inactive = in between
Numbers stand for hits; - = inactive; ? = inconclusive; . = no result shown; [ ] = another dose, or the depositor's remark. An excerpt weighted towards active compounds, which were near 1.2% of everything screened. Unless noted, no rule for the calls is given here.

SMILES	RGS8-Gao reg	GSH bead fluor	RGS7-Gao	RGS4-Gao reg	RGS16-Gao	Avidin bead fluor	RGS4-Gao HTS	Avidin counter	RGS8-Gao single	RGS7-Gao confirm	RGS16-Gao single	RGS4-Gao confirm	RGS19-Gao conf
CCNC(=O)NC(=O)CSc1ccc(NC(C)=O)cc1	-	-	-	46.9	-	-	.	-	-	-	-	-	-
Cc1cccc(/C(N)=N/OC(=O)Cc2ccccc2)c1	-	-	-	-	-	-	.	.	.	.	.	.	.
COCC(=O)Nc1cc(Cl)ccc1C(F)(F)F	-	-	-	-	-	-	.	.	.	.	.	.	.
COc1ccc(OC)c2c1C(=O)C(Cl)=C(Cl)C2=O	44.7	.	?	-	-14.4	-	57.6	.	.	.	.	.	.
Cc1ccc(S(=O)(=O)N(C)C)cc1NC(=O)c1ccncc1	-	-	-	-	-	-	.	.	.	.	.	.	.
C=C1SC(=Nc2ccccc2Cl)N(C(=O)c2sc3ccccc3c2Cl)C1(C)C	9.4	.	?	-16	-13	-	.	-	-	-	-	-	-
COc1ccc(CC(=O)NNC(=O)c2c(-c3ccccc3Cl)noc2C)cc1OC	-	.	?	-	-	-	.	.	.	.	.	.	.
CN(C)c1cccc(/C=C(\C#N)c2ccccc2)c1	-	.	?	-	-	-	.	.	.	.	.	.	.
COC(=O)C(NC(=O)c1ccccc1)=C(C)C	-	-	-	-	-	-	.	.	.	.	.	.	.
COc1ccc(N2CCN(C(=O)c3ccc(COc4ccc5c(C)cc(=O)oc5c4)cc3)CC2)cc1	-	-	157.5[activator]	180.3[activator]	-	84	.	-	-	-	-	-	-
COc1cccc(NC(=O)Nc2nnc(-c3ccccc3SCc3ccccc3)s2)c1	-	-	-	-	-	-	.	.	.	.	.	.	.
Cc1ccc(S(=O)(=O)Nc2c(C)nn(C)c2C)cc1	-	-	-	-	-94.8	-	65.9	-	-	-	-	-	-
CC(C)(C)c1nnc2sc(SC/C(O)=C(\C#N)c3nc4ccccc4[nH]3)nn2c1=O	148.1[activator]	-	161.3[activator]	177.2[activator]	177.8[activator]	-	.	-	-	-	-	-	-
CCNc1ccc(S(=O)(=O)N(C)C)cc1NCC(=O)Nc1ccc(F)c(Cl)c1	-	-	-	-	25	-	106	-	-	-	-	-	-
COc1ccc(S(=O)(=O)Cc2ccc(C(=O)NCCc3ccc(S(N)(=O)=O)cc3)o2)cc1	-	-	-	-	183[activator]	-	105	-	-	-	-	-	-
CC1(C)N([O-])c2cc([N+](=O)[O-])ccc2[N+]1=O	29	.	?	-	-9.3	-	84	.	.	.	.	.	.
CCOC(=O)CSc1nc2ccccc2c(=O)n1CC1COc2ccccc2O1 (stereo unspecified)	0.8	-	-13.9	-25.9	-	-	.	-	-	130.4[activator]	-	-	-
O=C(/C=C/c1ccc(N2CCC(c3ccccc3)=N2)cc1)c1ccccc1	-	172	153.2[activator]	-	-	-	113.5	.	.	.	.	.	.
NS(=O)(=O)c1ccc(-c2ccc(/C=C3\C(=O)Nc4cc(Cl)ccc43)o2)cc1	-	-	-	-	-	-	.	.	.	.	.	.	.
